# The whole screen tested about 310,000 compounds, of which about 14,000 (4.5%) showed an effect of 50% or more. Effects have a minus sign here. The entries come from a sample that favours strong results as a whole.
# Target: human ether-à-go-go-related gene (hERG) potassium channel (human, UniProt Q12809)
# Experiment: primary screen, population patch clamp on CHO cells stably expressing hERG; higher = less effect of the substance
# 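Also: peak tail current of the secondary pulse compared with the same well before compound.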
# Sequence of human ether-à-go-go-related gene (hERG) potassium channel (Q12809 whole entry, looked up): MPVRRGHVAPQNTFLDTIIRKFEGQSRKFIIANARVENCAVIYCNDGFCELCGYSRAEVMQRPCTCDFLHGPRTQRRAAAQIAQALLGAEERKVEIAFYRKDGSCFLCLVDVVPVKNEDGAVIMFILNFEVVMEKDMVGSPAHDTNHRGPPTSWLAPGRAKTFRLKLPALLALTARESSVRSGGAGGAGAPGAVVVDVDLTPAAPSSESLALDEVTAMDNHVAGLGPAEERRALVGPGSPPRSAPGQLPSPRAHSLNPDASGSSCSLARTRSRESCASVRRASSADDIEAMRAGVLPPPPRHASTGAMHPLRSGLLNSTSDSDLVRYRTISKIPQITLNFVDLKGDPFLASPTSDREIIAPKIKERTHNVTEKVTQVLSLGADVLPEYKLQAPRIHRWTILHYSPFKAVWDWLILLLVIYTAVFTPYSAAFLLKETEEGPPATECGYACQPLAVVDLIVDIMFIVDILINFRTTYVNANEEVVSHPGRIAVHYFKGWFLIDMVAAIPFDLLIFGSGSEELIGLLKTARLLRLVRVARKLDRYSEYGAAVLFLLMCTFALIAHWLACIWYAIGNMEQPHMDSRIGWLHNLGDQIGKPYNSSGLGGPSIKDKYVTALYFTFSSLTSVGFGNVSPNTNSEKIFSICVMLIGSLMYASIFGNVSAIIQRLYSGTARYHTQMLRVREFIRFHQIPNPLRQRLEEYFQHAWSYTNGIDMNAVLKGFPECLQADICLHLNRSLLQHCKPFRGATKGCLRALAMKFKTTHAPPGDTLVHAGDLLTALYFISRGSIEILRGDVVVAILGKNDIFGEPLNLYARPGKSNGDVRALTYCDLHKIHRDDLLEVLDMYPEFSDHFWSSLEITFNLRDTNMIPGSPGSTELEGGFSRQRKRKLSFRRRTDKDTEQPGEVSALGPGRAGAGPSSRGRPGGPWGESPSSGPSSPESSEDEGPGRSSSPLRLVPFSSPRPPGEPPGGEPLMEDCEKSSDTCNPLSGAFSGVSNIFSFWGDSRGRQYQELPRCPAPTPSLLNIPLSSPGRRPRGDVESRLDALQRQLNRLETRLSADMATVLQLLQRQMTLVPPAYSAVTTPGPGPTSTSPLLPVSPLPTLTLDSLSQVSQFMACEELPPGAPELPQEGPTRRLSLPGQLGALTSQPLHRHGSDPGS
row,SMILES,"hERG current change (%, negative = inhibition) at 10uM [%]"
1,Cc1ccc(C(OCC(O)CN2CCCCC2CO)c2ccccc2)cc1 (stereo not drawn),-62.8
2,O=C(O)CCSc1nc2ccc(Br)cc2[nH]1,8.75
3,O=C(NC(=S)Nc1ccccc1[N+](=O)[O-])c1ccccc1,6.17
4,O=C(CCC(=O)N1CCOc2ccccc21)NCCc1ccccc1,-6
5,Cn1nc(-c2ccc(Cl)cc2)c2cc(C(=O)NC3CC3)sc21,-1.54
6,O=C(COC(=O)c1cccc(F)c1)NC1CC1,41.8
7,CC1CCN(C(=O)CN2C(=O)C(=O)N(C)C2=O)c2ccccc2S1 (stereo not drawn),5.74
8,Cc1occc1-c1nnc(SCC(=O)Nc2ccccc2)n1C(C)c1ccccc1 (stereo not drawn),-37.6
9,CCOC(=O)CC(=O)NC1(Cc2ccc(O)cc2)CCCCC1,1.06
10,Cc1cccc(C)c1OCC(=O)Nc1cccc(S(=O)(=O)N2CCCC2)c1,3.77
11,COc1ccc2[nH]c(C)c(CCNCc3cccnc3)c2c1.O=C(O)C(=O)O,-3.77
12,COc1ccc(C2/C(=C(/O)c3ccc(Br)cc3)C(=O)C(=O)N2C)cc1 (stereo not drawn),-12.7
13,O=[N+]([O-])c1ccc(C2=NN(CCO)C(=Nc3ccc(OC(F)(F)F)cc3)SC2)cc1,-13.5
14,CC(C)CCn1c(CN2CCN(C(=O)c3ccco3)CC2)nc2c1c(=O)n(C)c(=O)n2C,-39.9
15,O=S(CC1CC1(Cl)Cl)CC1CC1(Cl)Cl (stereo not drawn),3.18
16,CCOC(=O)c1[nH]c2ccc(OC)cc2c1NC(=O)c1ccc2c(c1)OCO2,17.1
17,CC1CN(S(=O)(=O)c2ccc(C(=O)N3CCc4ccccc43)cc2)CC(C)O1 (stereo not drawn),15.9
18,Cc1ccc(Oc2ccc(/C=N/O)cn2)cc1,-1.45
19,Cc1nc2ccc(Br)cn2c1NC(C)(C)C,-20.9
20,Cc1cccc(OCC(=O)Nc2ccccc2N2CCN(C)CC2)c1,-51.2
21,COc1ccc(C(=O)NC(C)CCc2ccccc2)c(O)c1 (stereo not drawn),-55.5

row,SMILES,"hERG current change (%, negative = inhibition) at 10uM [%]"
1,Cc1cc(C)cc(NC(=O)N2CCC(NC(=O)c3ccccc3C)CC2)c1,5.74
2,Cc1cc(N2CCN(C)CC2)nc2ccc(NC(=S)NCCC(C)C)cc12,-51.2
3,O=C(Nc1ccc(N2CCN(C(=O)c3cccs3)CC2)cc1)c1cccc(F)c1,-62.6
4,COCCn1c(C)cc(C(=O)CSc2ccc(NC(C)=O)cc2)c1C,12.4
5,O=C(CSc1nnc(C2COc3ccccc3O2)o1)N1CCN(c2ccccc2)CC1 (stereo not drawn),8.03
6,COc1ccccc1-n1cc(CN2CCN(C3CCCC3)C(CCO)C2)cn1 (stereo not drawn),-15.3
7,Cc1c(NP(=O)(C(C)(C)C)C(C)(C)C)c(=O)n(-c2ccccc2)n1C,26.4
8,Cc1nc2nc[nH]n2c(=O)c1CCOC(=O)c1ccccc1F,20.7
9,Nc1ccccc1-c1nnc(SCc2ccccc2Cl)[nH]c1=O,-0.313
10,O=C(NC(NC1CCS(=O)(=O)C1)C(Cl)(Cl)Cl)c1cccc(Cl)c1 (stereo not drawn),-7.37
11,COc1ccc(C(CCN2CCCC2)c2c(O)cc(OC)cc2OC)cc1 (stereo not drawn),-61.2
12,CN(NC(=O)c1ccco1)c1nc2ccccc2nc1C(F)(F)F,0.871
13,c1ccc(CC2CCN(c3nnnn3-c3ccccc3)CC2)cc1,-13.1
14,CCOc1ccc(CCNC(=O)c2ccc(CS(=O)Cc3ccc(Cl)cc3)o2)cc1 (stereo not drawn),-14.1
15,Cc1nnc(NC(=O)C2CCN(C(=O)c3ccco3)CC2)s1,13.4
16,Cc1ccc(Nc2nc(N)nc(CN3CCN(Cc4ccccc4)CC3)n2)cc1Cl,-76.4
17,COc1ccc(N2CCN(CC(O)COc3ccc(F)cc3)CC2)cc1.Cl (stereo not drawn),-69.9
18,CCOC(=O)c1c(P(=O)(N2CCOCC2)N2CCOCC2)noc1N,-0.372
19,O=C(c1ccco1)N1CCN(C(c2coc3ccc(Cl)cc3c2=O)c2nnnn2C2CCCC2)CC1 (stereo not drawn),-55.6
20,CCOC(=O)C1CCCN(c2nc3ccccc3nc2C(C#N)C(=O)OC(C)C)C1 (stereo not drawn),8.39
21,CCOc1ccc(OCCOC(=O)C2CCN(S(=O)(=O)c3ccc(C)c(C)c3)CC2)cc1,-22.4

row,SMILES,"hERG current change (%, negative = inhibition) at 10uM [%]"
1,COc1ccc(C(=O)COC(=O)/C=C/c2ccccc2)cc1,6.99
2,Fc1cccc(NC(=S)Nc2ccc(Br)cc2)c1,10.3
3,CN1CCN(C(=O)c2ccc3c(c2)N(Cc2cccc(Cl)c2)C(=O)c2ccccc2S3(=O)=O)CC1,10.8
4,COc1ccccc1COCC(O)CN1CCCCC1CO.O=C(O)C(=O)O (stereo not drawn),18.6
5,CCN(CC)CCN(C(=O)c1ccc2c(c1)OCCO2)c1nc2ccc(C)cc2s1.Cl,-71.2
6,CC1CN(Cc2ccccc2)c2nc3c(c(=O)n(CC(=O)O)c(=O)n3C)n2C1 (stereo not drawn),18.8
7,CN(C(=O)c1cccc(S(=O)(=O)N2CCCCC2)c1)C1CCS(=O)(=O)C1 (stereo not drawn),2.39
8,CS(=O)(=O)c1ccc(Oc2ccc(-c3nnco3)cc2)c([N+](=O)[O-])c1,-7.35
9,CC(C)(C)OC(=O)NNc1c2ccccc2nc2ccccc12,-27.7
10,COc1ccc(-n2ncc3c(=O)n(CC(=O)N(C(C)C)C(C)C)cnc32)cc1,0.562
11,Cc1ccc(NC(=O)c2ccco2)cc1NC(=O)CSc1nnc(-c2cccs2)n1C,-38
12,CC(C)CCNC(=O)C1CCCN(S(=O)(=O)c2ccc(-n3cnnn3)cc2)C1 (stereo not drawn),22.5
13,O=C(CN(c1cccc([N+](=O)[O-])c1)S(=O)(=O)c1ccccc1)NCc1ccccc1,-68.5
14,COc1ccccc1C(=O)NC(C)c1ccc(-n2ccnc2)cc1 (stereo not drawn),-52.6
15,O=C(COc1ccc(S(=O)(=O)N2CCCC2)cc1Cl)N1CCN(c2ccccc2)CC1,-15.5
16,Cn1c(=O)n(C)c2cc([N+](=O)[O-])c(N3CCN(C(=O)c4ccccc4Cl)CC3)cc21,-34.4
17,CCCCn1c(=NC(=O)c2ccc3c(c2)OCO3)c(C#N)cc2c(=O)n3cccc(C)c3nc21,-5.68
18,Cc1ccc(-n2cc(CN3CCC(CO)(Cc4cccc(C(F)(F)F)c4)CC3)cn2)cc1,-76
19,CCOc1ccc(S(=O)(=O)Nc2cc(OC)c(OC)cc2C(=O)O)cc1,3.94
20,O=C(Nc1cc(F)ccc1F)C1CCCN(c2ncnc3c2nc2n3CCCCC2)C1 (stereo not drawn),-59.5
21,Cc1ccc2cc(C)c3nnc(SCC(=O)Nc4nc5c(s4)CCCC5)n3c2c1C,-53.8

# From publication PMC4336329 (PLoS ONE, 2015)
